# Measurements from the OligoGym collection.
# Molecular target: C2orf82
# Test: pooled miR-30 sensor sort-seq; sequence = guide strand
# Details: shRNA
# Also: reference of the scale not given here.
row,Sequence,sensor-assay potency score (higher = more potent)
1,ACATCGTCTGTGAGCACCGCAG,-1.82
2,TGGAACATCGTCTGTGAGCACC,-1.29
3,TTTCTCAGCGCGACGACCACGA,0.0474
4,TCTCAGCGCGACGACCACGAGC,-1.5
5,TCCTGTGGAACATCGTCTGTGA,-0.191
6,TGGTCCAGCCGCTCCTGCGCGG,-1.68
7,AACATCGTCTGTGAGCACCGCA,0.28
8,CTCCTGTGGAACATCGTCTGTG,-1.6
9,ATCGTCTGTGAGCACCGCAGGG,-1.34
10,CTGTGGAACATCGTCTGTGAGC,-2.1
11,TCGTCTGTGAGCACCGCAGGGG,-0.778

# Molecular target: C3orf22
# Test: as above
# Details: shRNA
row,Sequence,sensor-assay potency score (higher = more potent)
1,TCCTCCACTTCTTACTCTGGTG,-1.52
2,TTCTTGGCAAAATTCTCCTGGG,-0.771
3,TCTGTCAGCCACGACAACCTGT,-0.668
4,TTACTCTGGTGAGACTTCTTGC,-0.146
5,TGTACGGAAACTTCTTGGCAAA,-1.61
6,TTTATTAGCTTGGTGTAGCTTT,0.257
7,TTCGAGTCGTTTGTGACCTCCC,0.262
8,TTGGCACCAACCTCTTCTGCAG,-0.633
9,TCCACTTCTTACTCTGGTGAGA,-1.65
10,AAAGGTTGCACAGTGGAGGTGG,1.05
11,AACCTGTACGGAAACTTCTTGG,-1.12
12,TTGCACAGTGGAGGTGGTGATG,-1.21

# Molecular target: C3orf33
# Test: as above
# Details: shRNA
row,Sequence,sensor-assay potency score (higher = more potent)
1,TAACTTTCTTTTTTCAAGCTGA,-0.0803
2,TCAAGCTGAAATCTGATCCTGT,0.793
3,TTCTTTTTCAGAGTCTTCCTTC,0.254
4,TTTTTCATAATAACTTTCTTTT,-0.968
5,TTTGATGTCAGTCGAATGCTTC,-0.51
6,TTAACAAGAACAGTTTTGCCAA,-0.169
7,TATAAGTTCTCTGAACTTCAGT,-0.164
8,TACTCCAGCCAACTTAACCAGC,-1.6
9,TTTAGCTCTTTTTGTAACCATG,-1.58
10,TTGAATTTTTCTAAGTAACTTT,-0.235
11,TAAATTTTGATGTCAGTCGAAT,-0.673
12,TTGTTCATGTTGTCTTTCCATA,-1.3

# Molecular target: C3orf64
# Test: as above
# Details: shRNA
row,Sequence,sensor-assay potency score (higher = more potent)
1,TATAACATGGTCCTATAGCTTG,-1.11
2,TAACATGTTGTAATTCTTCTTA,0.391
3,TAGAAGACTGTTCCAATCCTTT,-0.485
4,TTAATCACAAATGCTCTCCATG,-0.629
5,TTTCCTACCACAAACAGTGTTA,-0.00284
